# Measurements taken from the supplement of paper PMC8728848.
# Shown is part of a subset that was picked to be rich in the strongest signals.
# Assays:
# Assay in all cases: glycan array binding signal (z-score within array); higher = stronger binding
# Conditions in all cases: glycan notation: IUPAC condensed, linker removed
# [1] = biological target: Fuc(a1-2)Gal(b1-3)GlcNAc(b1-3)GalNAc
# Outline: (§1)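 From the Consortium for Functional Glycomics database, 3228 arrays were curated, keeping only those whose protein sequence was available. Binding is given as a within-array Z-score averaged across arrays sharing a protein sequence and across linkers. Negative Z-scores can be read as non-binding.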
# [2] = biological target: Fuc(a1-2)Gal(b1-3)GlcNAc(b1-3)[Fuc(a1-2)Gal(b1-3)GlcNAc(b1-6)]GalNAc
# Outline: as §1
# [3] = biological target: Fuc(a1-2)Gal(b1-4)GlcNAc(b1-2)[Fuc(a1-2)Gal(b1-4)GlcNAc(b1-4)]Man(a1-3)[Fuc(a1-2)Gal(b1-4)GlcNAc(b1-2)Man(a1-6)]Man(b1-4)GlcNAc(b1-4)GlcNAc
# Outline: as §1
# [4] = biological target: Fuc(a1-2)Gal(b1-4)[Fuc(a1-3)]GlcNAc(b1-2)[Fuc(a1-2)Gal(b1-4)[Fuc(a1-3)]GlcNAc(b1-4)]Man(a1-3)[Fuc(a1-2)Gal(b1-4)[Fuc(a1-3)]GlcNAc(b1-2)Man(a1-6)]Man(b1-4)GlcNAc(b1-4)GlcNAc
# Outline: as §1
# [5] = biological target: Fuc(a1-2)[Gal(a1-3)]Gal(b1-3)GlcNAc(b1-2)Man(a1-3)[Fuc(a1-2)[Gal(a1-3)]Gal(b1-3)GlcNAc(b1-2)Man(a1-6)]Man(b1-4)GlcNAc(b1-4)GlcNAc
# Outline: as §1
# [6] = biological target: Fuc(a1-2)[Gal(a1-3)]Gal(b1-4)Glc
# Outline: as §1
# [7] = biological target: Fuc(a1-2)[Gal(a1-3)]Gal(b1-4)GlcNAc(b1-2)Man
# Outline: as §1
# [8] = biological target: Fuc(a1-2)[Gal(a1-3)]Gal(b1-4)GlcNAc(b1-2)Man(a1-3)[Fuc(a1-2)[Gal(a1-3)]Gal(b1-4)GlcNAc(b1-2)Man(a1-6)]Man(b1-4)GlcNAc(b1-4)GlcNAc
# Outline: as §1
# [9] = biological target: Fuc(a1-2)[GalNAc(a1-3)]Gal(b1-3)GlcNAc(b1-2)Man(a1-3)[Fuc(a1-2)[GalNAc(a1-3)]Gal(b1-3)GlcNAc(b1-2)Man(a1-6)]Man(b1-4)GlcNAc(b1-4)GlcNAc
# Outline: as §1
# [10] = biological target: Fuc(a1-2)[GalNAc(a1-3)]Gal(b1-4)GlcNAc(b1-2)Man(a1-3)[Fuc(a1-2)[GalNAc(a1-3)]Gal(b1-4)GlcNAc(b1-2)Man(a1-6)]Man(b1-4)GlcNAc(b1-4)GlcNAc
# Outline: as §1
# [11] = biological target: Fuc(a1-2)[GalNAc(a1-3)]Gal(b1-4)[Fuc(a1-3)]GlcNAc
# Outline: as §1
# [12] = biological target: Fuc(a1-2)[GalNAc(a1-3)]Gal(b1-4)[Fuc(a1-3)]GlcNAc(b1-3)GalNAc
# Outline: as §1
# [13] = biological target: Fuc(a1-3)GlcNAc
# Outline: as §1
# [14] = biological target: Fuc(a1-3)[Gal(b1-4)]GlcNAc6S
# Outline: as §1
# [15] = biological target: Fuc(a1-4)GlcNAc
# Outline: as §1
# [16] = biological target: Fuc(b1-3)GlcNAc
# Outline: as §1
# [17] = biological target: Gal(a1-3)Gal
# Outline: as §1
# [18] = biological target: Gal(a1-3)Gal(b1-3)GlcNAc(b1-2)Man(a1-3)[Gal(a1-3)Gal(b1-3)GlcNAc(b1-2)Man(a1-6)]Man(b1-4)GlcNAc(b1-4)GlcNAc
# Outline: as §1
# [19] = biological target: Gal(a1-3)Gal(b1-3)[Fuc(a1-4)]GlcNAc(b1-2)Man(a1-3)[Gal(a1-3)Gal(b1-3)[Fuc(a1-4)]GlcNAc(b1-2)Man(a1-6)]Man(b1-4)GlcNAc(b1-4)GlcNAc
# Outline: as §1
# [20] = biological target: Gal(a1-3)Gal(b1-4)GlcNAc
# Outline: as §1
# [21] = biological target: Gal(a1-4)Gal(b1-4)Glc
# Outline: as §1
# [22] = biological target: Gal(b1-3)GalNAc
# Outline: as §1
# [23] = biological target: Gal(b1-3)GlcNAc(b1-2)Man(a1-3)[Gal(b1-3)GlcNAc(b1-2)Man(a1-6)]Man(b1-4)GlcNAc(b1-4)[Fuc(a1-6)]GlcNAc
# Outline: as §1
# [24] = biological target: Gal(b1-3)GlcNAc(b1-3)Gal(b1-4)GlcNAc(b1-3)Gal(b1-4)GlcNAc(b1-2)[Gal(b1-3)GlcNAc(b1-3)Gal(b1-4)GlcNAc(b1-3)Gal(b1-4)GlcNAc(b1-6)]Man(a1-6)[Gal(b1-3)GlcNAc(b1-3)Gal(b1-4)GlcNAc(b1-3)Gal(b1-4)GlcNAc(b1-2)Man(a1-3)]Man(b1-4)GlcNAc(b1-4)[Fuc(a1-6)]GlcNAc
# Outline: as §1
# [25] = biological target: Gal(b1-3)[Fuc(a1-4)]GlcNAc(b1-6)GalNAc
# Outline: as §1
# [26] = biological target: Gal(b1-4)GlcNAc(b1-3)Gal(b1-4)GlcNAc(b1-2)Man(a1-3)[Gal(b1-4)GlcNAc(b1-3)Gal(b1-4)GlcNAc(b1-2)Man(a1-6)]Man(b1-4)GlcNAc(b1-4)[Fuc(a1-6)]GlcNAc
# Outline: as §1
# [27] = biological target: Gal(b1-4)GlcNAc(b1-3)Gal(b1-4)GlcNAc(b1-2)[Gal(b1-4)GlcNAc(b1-3)Gal(b1-4)GlcNAc(b1-6)]Man(a1-6)[Gal(b1-4)GlcNAc(b1-3)Gal(b1-4)GlcNAc(b1-2)Man(a1-3)]Man(b1-4)GlcNAc(b1-4)GlcNAc
# Outline: as §1
# [28] = biological target: Gal(b1-4)GlcNAc(b1-3)Gal(b1-4)GlcNAc(b1-3)Gal(b1-4)GlcNAc(b1-2)Man(a1-3)[Gal(b1-4)GlcNAc(b1-3)Gal(b1-4)GlcNAc(b1-3)Gal(b1-4)GlcNAc(b1-2)Man(a1-6)]Man(b1-4)GlcNAc(b1-4)GlcNAc
# Outline: as §1
binder,measurement,setting,value
PX9961V-pdi-562-26-562 (Parabacteroides distasonis) (protein) EIFSEITTDNYYQNSNNIYAALVNNYAKAFSTGWSDARYFLQEVTADQLMIPTRGKHGYNGGEYVRLHEHKWTVEENFVYNGWAAPFQGIALCNNTLSDFENLDFSTFKLTEETKNEYIAELRALRVWNYMFLIDFFRHVPIVTDIEEVKAQSTPLEVFNFMESELLAILPDLPKNRGVSRFDQAGVASILVRLYLNAEKWIGISKYDECEQMAQAILDGKYGEYSIDPDYRGPFRSGINGYRSKENIMEFAIKKNYFEASWLYNMWMHYQDRYSLDNDWQGWNGGNLAPSRDLYGNLYQDKLGMPFEKFPDGDIRKKAFRVISNDGDYEGFFLMGTQYKFDYEKGYGFTDEVITGTEEYNGKPLVYVDQVGRFSEGETGLAKGSHVIYGEENTGYRLIKFPWLPQSKDLFQMNSIPEIRLAEIYYSLAECKYRSGDKIGAARLLDVVRKRYYKAEDWSKFSYESNISKLTDDEFVDELGREFIGERHRRIDLIRWNRFSEGAWWDKTPDATNQDVFPIPYRALNANPLLKQTTAGF,glycan array binding signal (z-score),[1],-0.58
same,glycan array binding signal (z-score),[2],2.04
same,glycan array binding signal (z-score),[3],-0.54
same,glycan array binding signal (z-score),[4],-0.424
same,glycan array binding signal (z-score),[5],-0.108
same,glycan array binding signal (z-score),[6],-0.228
same,glycan array binding signal (z-score),[7],-0.182
same,glycan array binding signal (z-score),[8],3.45
same,glycan array binding signal (z-score),[9],-0.21
same,glycan array binding signal (z-score),[10],4.28
same,glycan array binding signal (z-score),[11],-0.369
same,glycan array binding signal (z-score),[12],7.22
same,glycan array binding signal (z-score),[13],-0.508
same,glycan array binding signal (z-score),[14],0.861
same,glycan array binding signal (z-score),[15],-0.596
same,glycan array binding signal (z-score),[16],-0.328
same,glycan array binding signal (z-score),[17],0
same,glycan array binding signal (z-score),[18],2.03
same,glycan array binding signal (z-score),[19],3.94
same,glycan array binding signal (z-score),[20],0.068
same,glycan array binding signal (z-score),[21],-0.099
same,glycan array binding signal (z-score),[22],-0.185
same,glycan array binding signal (z-score),[23],5.1
same,glycan array binding signal (z-score),[24],4.46
same,glycan array binding signal (z-score),[25],6.13
same,glycan array binding signal (z-score),[26],4.04
same,glycan array binding signal (z-score),[27],4.58
same,glycan array binding signal (z-score),[28],4.36
